# Among all 320,000 compounds or so, about 22,000 (6.9%) were called active. About 27% were inconclusive and are not listed. The sample holds actives, similar compounds and a random draw of the others, so the mix is not that of the screen. Calls come from the whole dose curve; as a rule, active = well fitted inhibition curve with a large enough effect; inconclusive = small, poorly fitted or top-dose-only effect, or another doubt; inactive = no such curve, though single readings can be large or run the other way.
# Experiment: Primary qHTS for delayed death inhibitors of the malarial parasite plastid, 96 hour incubation
# Settings: P. falciparum luciferase reporter growth; series mostly up to 28.7 µM; activity change, negative = inhibition: at the top concentration
# Summary of the method: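 Two-generation exposure (96 h) targets delayed-death phenotype. Reporter parasites carrying integrated firefly luciferase, in red cells at 2% hematocrit and 0.05% parasitemia final, kept at 37 C, 5% CO2; luminescence loss indicates inhibition.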
# % is set by controls: 0 for no effect and ±100 for the full control effect; potency is the fitted concentration of half-maximal effect.
Compound,Potency,"activity change, negative = inhibition"
CCOc1cc(/C=C/c2nc3ccccc3c(=O)[nH]2)cc(Br)c1OC,,-29.4% (inactive)
COc1ccc(C2=NS(=O)(=O)N(C)C(C(=O)N(C)Cc3ccccc3)=C2)cc1,,-24.5% (inactive)
COc1cc(Cl)c(S(=O)(=O)n2cnc(C)c2)cc1Cl,,13.2% (inactive)
O=S(=O)(Nc1ccc(Cl)cn1)c1cnc(Cl)c(Br)c1,,-15.1% (inactive)
Cn1c(Nc2cccc(Cl)c2)nc2ccccc21,,3.82% (inactive)
OC(c1nc2ccc(F)cc2[nH]1)C(O)c1nc2ccc(F)cc2[nH]1 (configuration not stated),,71.5% (inactive)
O=C(Nc1ccn(Cc2ccccc2)n1)c1cccc(F)c1,,-5.37% (inactive)
Cc1cccc(C)c1NC(=O)COC(=O)c1ccccc1O,,38.1% (inactive)
COc1cc2c(cc1OC)CN(C(=O)c1ccc(S(=O)(=O)N3CCCCCC3)cc1)CC2,0.465 µM (active),
CCOC(=O)CN1CC23C=CC(O2)C(C(=O)Nc2ccc(F)cc2)C3C1=O (configuration not stated),,88.1% (inactive)
COc1ccc(OCCCC(=O)NCCc2ccccc2)cc1,,370% (inactive)
COc1ccc(/C=N/NC(=O)C2CC2)c(OC)c1OC,,103% (inactive)
COc1ccc(C(=O)OCC(=O)c2ccc(Cl)s2)c(OC)c1OC,,-21.3% (inactive)
O=C(O)c1cccc(S(=O)(=O)N2CC=C(c3ccccc3)CC2)c1,,-9.09% (inactive)
Cc1cccc(NC(=O)c2nc[nH]c2C(=O)NCC(=O)OCc2ccccc2)c1,,22.3% (inactive)
O=C(c1ccc[nH]c1=S)N1CCN(S(=O)(=O)c2ccc(Br)cc2Cl)CC1,,-19.4% (inactive)
CN(C)c1nc(NN)nc(Nc2ccc(F)cc2)n1,,1.79% (inactive)
CCC(=O)N1c2ccc(S(=O)(=O)NCc3ccco3)cc2CC1C (configuration not stated),,100% (inactive)
CCn1cc(C(=O)N2CCN(Cc3ccc4c(c3)OCO4)CC2)c2cc(OC)c(OC)cc2c1=O,,15.9% (inactive)
CSC1=NCCN1C(=O)Cc1cccc2ccccc12,,0.0301% (inactive)
Cc1cc2c(cc1S(=O)(=O)CCC(=O)NCc1ccccc1)OCC(=O)N2,,3.56% (inactive)
CSc1cc(C)[nH]c(=O)n1,,0% (inactive)

Compound,Potency,"activity change, negative = inhibition"
Brc1ccccc1C1Nc2cccc3cccc(c23)N1,,0% (inactive)
Cc1csc(/N=C/N(C)C)c1C#N,,26.6% (inactive)
Cc1sc2ncn(CC(=O)NCCCC(=O)N(C)Cc3ccccc3)c(=O)c2c1C,,8.23% (inactive)
Cn1c(=O)c2c(ncn2CC(COCc2ccccc2Cl)OCc2ccccc2Cl)n(C)c1=O (configuration not stated),9.28 µM (active),
CC(C)=CCC/C(C)=C/C(=O)O,,38.9% (inactive)
COc1cccc(C(=O)N/N=C(\C)c2cccc(NC(=O)c3ccc(F)cc3)c2)c1OC,,42.8% (inactive)
CCCn1c(C2CCCN2c2nc(-c3ccc(C)cc3)cs2)nc2cc(Cl)c(N3CCCCC3)cc21 (configuration not stated),3.29 µM (active),
COc1ccc(-c2nnc3n2CCCCC3)cc1,,32.2% (inactive)
O=C(NCc1ccc2c(c1)OCO2)c1sccc1Br,,23.1% (inactive)
C=CCN(C(=O)Cn1ncc2c1-c1cc(C)ccc1OC2)c1ccccc1,9.28 µM (active),
O=C(Cc1ccccc1Cl)N1CCOCC1,,52% (inactive)
CC(C)(C)NC(=O)NCc1ccco1,,24.3% (inactive)
C=C(C)c1cccc(C(C)(C)NC(=O)NCCN(CC)CC)c1,4.15 µM (active),
Cc1cnc(C(=O)OCc2c(C)cc(C(C)(C)C)cc2C)cn1,,1.17% (inactive)
O=C(CCN1CCN(C/C=C/c2ccccc2)CC1)Nc1ccccc1Cl,,-27.3% (inactive)
COc1ccccc1-n1c(CNC(=O)c2ccccc2)nnc1SCC(=O)Nc1nnc(C)s1,,8.45% (inactive)
CCOc1ccc(CN2CCC(n3nccc3NC(=O)C3CC3)CC2)cc1CO,,-0.811% (inactive)
CC(C)NC(=O)N1CCN(c2ccncc2S(=O)(=O)N2CCCCC2)CC1,,-11% (inactive)
COc1ccc(N2CCN(CCNC(=O)CCN3C(=O)COc4ccccc43)CC2)cc1,,24.2% (inactive)
COc1ccc(C(=O)N/N=C(\C)CC(=O)Nc2ccc(Cl)cn2)cc1,,34.4% (inactive)
CCN1CCN(c2ccc(NC(=O)c3cnccn3)cc2)CC1,,-11.3% (inactive)
CN(C(=O)CSc1nnc(-c2ccc3c(c2)OCO3)o1)C1CCS(=O)(=O)C1 (configuration not stated),,-13.6% (inactive)

Compound,Potency,"activity change, negative = inhibition"
O=C1C2CCCN2C(=O)N1CCCCN1CCN(c2cccc(C(F)(F)F)c2)CC1 (configuration not stated),13.1 µM (active),
CC(=O)Nc1ccc(NC(=O)COC(=O)c2ccccc2C(=O)c2ccccc2)cc1,,-7.56% (inactive)
CCOC(=O)C1CCN(C(=O)Nc2cccc(OC)c2)CC1,,8.91% (inactive)
COc1ccc(C2=NN(C(=O)c3ccccc3C(=O)O)C(c3ccccc3O)C2)cc1 (configuration not stated),,64.5% (inactive)
CCCCSc1nnc2c(n1)OC=Nc1ccccc1-2,,23.8% (inactive)
O=C(NCc1ccco1)/C(=C/c1cccc([N+](=O)[O-])c1)NC(=O)c1ccco1,,3.76% (inactive)
Cc1c(C(C)(C)O)[nH]c2ccc(C#N)cc12,,108% (inactive)
COc1cccc(CNC(=O)C(=O)NCCC2CCCCN2S(=O)(=O)c2ccc(C)cc2)c1 (configuration not stated),10.4 µM (active),
O=C1COc2ccc(S(=O)(=O)Nc3ccc(OC(F)(F)F)cc3)cc2N1,,61.4% (inactive)
NC(=O)Nc1cccc(C(F)(F)F)c1,,28.4% (inactive)
NC(=O)COc1ccccc1C(=O)NC12CC3CC(CC(C3)C1)C2,,27.2% (inactive)
Cc1ccc(Cl)c(OCC(=O)N2CCc3ccccc3C2)c1,,-26.9% (inactive)
CC(C)CCN1CCN(Cc2ccc(C(F)(F)F)cc2)CC1CCO (configuration not stated),,-3.68% (inactive)
Cc1cccc(NC(=O)CCn2c(=O)oc3ccccc32)c1,,-2.59% (inactive)
Cc1cc(Cl)ccc1OCCCC(=O)NCc1ccccn1,,-1.6% (inactive)
CCCn1c(CCNc2nc(-c3ccc(OC)cc3)cs2)nc2ccccc21,11.7 µM (active),
CC(=O)Nc1sc2c(c1C(c1cccc(F)c1)N1CCN(CCO)CC1)CCCC2 (configuration not stated),7.38 µM (active),
CCCc1nn(C)c2c(=O)[nH]c(-c3cc(S(N)(=O)=O)ccc3OCC)nc12,,-15.6% (inactive)
Fc1ccc(/C=N/n2c(COc3ccccc3)n[nH]c2=S)cc1,,4.78% (inactive)
Clc1c(OCCCn2ccnc2)ccc2ccccc12,,203% (inactive)
COc1ccc(S(=O)(=O)N2CCCC(C(=O)Nc3ccc(NC(=O)c4ccccn4)cc3)C2)cc1 (configuration not stated),,17% (inactive)
CC1(C)C2CCC1(CS(=O)(=O)NCCc1c[nH]c3ccccc13)C(=O)C2 (configuration not stated),,-23.1% (inactive)

Compound,Potency,"activity change, negative = inhibition"
O=C(c1cccc([N+](=O)[O-])c1)N1CCN(Cc2ccccc2)CC1,,-4.42% (inactive)
COc1ccc(C(=O)N(Cc2ccccc2)c2ccc(C)cc2)cc1S(=O)(=O)N1CCOCC1,,-68.2% (inactive)
COC(=O)c1ccc(/C=N/NC(=O)C(=O)N2CCCCCC2)cc1,,14% (inactive)
COc1cc(NS(=O)(=O)c2ccc(NC(=S)NC(=O)c3ccc(Br)cc3)cc2)ncn1,,-0.194% (inactive)
CC(C(=O)NC1CCCCC1)N1C(=O)c2cccc3cccc1c23 (configuration not stated),,-27.6% (inactive)
Cn1c(=O)c2c(n(Cc3ccccc3)c1=O)NC(=O)C2CC(=O)N1CCc2ccccc2C1 (configuration not stated),11.7 µM (active),
CCCC(C(=O)NCc1ccco1)N(C(=O)CNS(=O)(=O)c1ccccc1)C1CCCC1 (configuration not stated),10.4 µM (active),
COc1cccc(N2CCN(CC(=O)Nc3ccnn3C3CCCC3)CC2)c1,,-13.9% (inactive)
Cc1ccc(S(=O)(=O)N[C@@H](Cc2ccccc2)C(=O)N2CCC(C(=O)N[C@H](C(=O)O)C(C)O)CC2)cc1 (some centres not stated),,4.81% (inactive)
COc1cccc(-c2nn(C)c3sc(C(=O)N4CCN(c5ccccc5)CC4)cc23)c1,,-0.824% (inactive)
Cc1ccc(C(=O)C[n+]2cc(-c3ccccc3)n3c2CCCCC3)cc1,0.415 µM (active),
COc1ccc(C(=O)OCC(=O)Nc2cccc(C(C)=O)c2)cc1OC,,-16.6% (inactive)
COc1cc(Cl)c(C)cc1NC(=O)CSc1nnc(-c2ccco2)n1CC(C)C,10.4 µM (active),
CCOc1ccc(N(CC(=O)NCc2ccc(OC)cc2)S(=O)(=O)c2c(C)noc2C)cc1,9.28 µM (active),
Cc1ccc(S(=O)(=O)N2CCC3(CC2)OCCO3)c(C)c1,,49% (inactive)
CCCc1c(C(=O)Nc2ccc(F)cc2)cnn1-c1ccccc1,,-24.3% (inactive)
COc1cc(C(=O)NCC(c2ccco2)N2CCCC2)ccc1OCc1ccccc1 (configuration not stated),2.62 µM (active),
C1=C(CCNc2ncnc3c2cnn3-c2ccccc2)CCCC1,0.104 µM (active),
Cn1c(SCC(=O)OC2CCCCC2)nnc1-c1ccc(S(=O)(=O)N2CCCC2)cc1,2.33 µM (active),
Cc1ccc(CNC(=O)[C@@H](NC(=O)Cc2ccccc2)C(C)C)cc1,,37.8% (inactive)
CCOc1ccc(N2CC(C(=O)NCc3ccccn3)CC2=O)cc1 (configuration not stated),,0.718% (inactive)
COc1ccc(Cl)cc1NC(=O)CNc1ccccc1F,,-27.6% (inactive)

Compound,Potency,"activity change, negative = inhibition"
COc1ccc(NC(=O)COc2ccc(C(=O)c3ccc(F)cc3)cc2)cc1S(N)(=O)=O,,-26.2% (inactive)
Cc1c(NC(=O)c2c([N+](=O)[O-])cnn2C)c(=O)n(-c2ccccc2)n1C,,-19.3% (inactive)
COP1(=O)C[C@@H](O)[C@@H](O)[C@@H](COCc2ccccc2)O1 (some centres not stated),,30.8% (inactive)
O=C(/C=C/c1ccccc1)N/C(=C/c1ccccc1)C(=O)Nc1ccccc1O,,42.9% (inactive)
O=C1CC2(CCN(C(=O)COc3ccc(F)cc3)CC2)Oc2ccccc21,,-16.8% (inactive)
COc1ccc2c3c(c(=O)oc2c1)C1O[C@](CCCCN2C(=O)c4ccccc4C2=O)(Cc2c1ccc1ccccc21)O3,,49.1% [at 5.75 µM] (inactive)
Cc1ccc(-c2nn(-c3ccccc3)cc2C(=O)NCCCN2CCCC2=O)cc1,,-20.1% (inactive)
Cc1cc(=O)oc2cc(OCC(=O)Nc3nnc(C4CC4)s3)ccc12,,24.1% (inactive)
NCC(=O)c1cccc2ccc[n+]([O-])c12,,36.4% (inactive)
C=CCc1c(C)nc2cc(-c3ccccc3)[nH]n2c1=O,,20.7% (inactive)
O=C1CCC(C(=O)N2CCC(O)(c3ccccc3)CC2)CN1CCc1ccccc1 (configuration not stated),,31.1% (inactive)
COc1ccc(N2CCN(C(=O)CNC(=O)c3ccc(C(C)(C)C)cc3)CC2)cc1,4.65 µM (active),
CCOc1c(Nc2cccc(Cl)c2)c(=O)c1=O,11.7 µM (active),
COc1ccc(CC(=O)N/N=C(\C)c2ccccn2)cc1,3.29 µM (active),
O=C(O)C1CCCN(S(=O)(=O)c2cccc3cccnc23)C1 (configuration not stated),2.08 µM (active),
CC(=O)N1c2ccc(S(=O)(=O)N3CCCC(C(=O)Nc4cccc(F)c4)C3)cc2CC1C (configuration not stated),11.7 µM (active),
Cc1ccc(NNC(=O)c2c(F)cccc2Cl)cc1Cl,,34.9% (inactive)
Cc1[nH]c(C)c(S(=O)(=O)N2CCN(c3cccc(C(F)(F)F)c3)CC2)c1C(=O)N1CCCC1,,-18% (inactive)
Cn1c(=O)[nH]c(=O)c2c1nc(N1CCCCCC1)n2CC(=O)c1ccccc1,,-12.3% (inactive)
